# PubChem BioAssay (NCATS)
# Values without a mark were called inactive. Results filed as inconclusive are left out. A call without a number means that no potency is given here. The source made the active and inactive calls. Unless noted, calls come from the whole dose curve; as a rule, active = well fitted curve in the direction sought with a large enough effect; inconclusive = small, poorly fitted or top-dose-only effect, or another doubt; inactive = no such curve, though single readings can be large; an effect the other way counts as inactive or inconclusive.
# Tests used:
# [1] = target: Calcium and integrin-binding protein 1 (Homo sapiens) (UniProt Q99828); assay: Primary qHTS for Identification of Calcium Integrin Binding Protein 1 (CIB1) Competitor (AID 1508620);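 note: GST tagged CIB1 binding a fluorescein labelled alphaIIb integrin peptide tracer; top concentration of the series differs between compounds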
# Calcium and integrin-binding protein 1 (Homo sapiens), sequence (Q99828 whole entry, looked up): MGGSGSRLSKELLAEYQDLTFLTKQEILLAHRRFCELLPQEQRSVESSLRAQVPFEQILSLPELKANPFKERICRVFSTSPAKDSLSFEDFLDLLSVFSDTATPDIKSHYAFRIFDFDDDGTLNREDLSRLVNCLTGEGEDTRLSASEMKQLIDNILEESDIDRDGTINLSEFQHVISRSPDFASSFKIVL
# Method in brief: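 Fluorescence polarization competition: GST-tagged CIB1 (1 uM final) preincubated with compound 15 min at room temperature, then FITC-labelled alphaIIb peptide (100 nM final) added. After 15 min at room temperature, polarization read at Ex 480/Em 540.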
# [2] = target: Lysosomal acid glucosylceramidase (Homo sapiens) (UniProt P04062); assay: Glucocerebrosidase-p2 (AID 348; in the data active = potency below about 10 µM; note: potency is the fitted concentration of half-maximal effect); settings: purified GBA, blue fluorogenic substrate, 40 min
# Lysosomal acid glucosylceramidase (Homo sapiens), sequence (P04062 whole entry, looked up): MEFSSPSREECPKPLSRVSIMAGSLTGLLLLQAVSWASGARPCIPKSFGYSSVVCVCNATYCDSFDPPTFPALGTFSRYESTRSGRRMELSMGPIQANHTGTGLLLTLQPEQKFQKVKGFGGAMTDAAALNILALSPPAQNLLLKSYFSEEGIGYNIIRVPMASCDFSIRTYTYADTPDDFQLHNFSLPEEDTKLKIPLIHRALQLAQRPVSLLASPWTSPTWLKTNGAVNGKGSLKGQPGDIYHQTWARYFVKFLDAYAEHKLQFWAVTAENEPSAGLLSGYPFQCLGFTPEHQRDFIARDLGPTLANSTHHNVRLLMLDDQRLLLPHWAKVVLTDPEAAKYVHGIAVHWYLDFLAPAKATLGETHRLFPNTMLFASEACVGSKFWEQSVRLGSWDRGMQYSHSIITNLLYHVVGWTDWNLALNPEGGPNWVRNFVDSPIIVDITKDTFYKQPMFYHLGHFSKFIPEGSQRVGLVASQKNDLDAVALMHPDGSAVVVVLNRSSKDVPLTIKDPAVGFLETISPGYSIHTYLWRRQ
# Method in brief: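 Compounds titrated from 0.6 nM upwards against 0.2 nM enzyme in pH 5.9 citric acid/KH2PO4, taurocholate, tween-20; blue fluorogenic substrate 80 uM, 40 min room temperature, stopped and read Ex 365/Em 440 for AC50.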
# [3] = target: Cytochrome P450 1A2 (Homo sapiens) (UniProt P05177); assay: p450-cyp1a2 (AID 410; calls by dose curve; note: potency is the fitted concentration of half-maximal effect)
# Cytochrome P450 1A2 (Homo sapiens), sequence (P05177 whole entry, looked up): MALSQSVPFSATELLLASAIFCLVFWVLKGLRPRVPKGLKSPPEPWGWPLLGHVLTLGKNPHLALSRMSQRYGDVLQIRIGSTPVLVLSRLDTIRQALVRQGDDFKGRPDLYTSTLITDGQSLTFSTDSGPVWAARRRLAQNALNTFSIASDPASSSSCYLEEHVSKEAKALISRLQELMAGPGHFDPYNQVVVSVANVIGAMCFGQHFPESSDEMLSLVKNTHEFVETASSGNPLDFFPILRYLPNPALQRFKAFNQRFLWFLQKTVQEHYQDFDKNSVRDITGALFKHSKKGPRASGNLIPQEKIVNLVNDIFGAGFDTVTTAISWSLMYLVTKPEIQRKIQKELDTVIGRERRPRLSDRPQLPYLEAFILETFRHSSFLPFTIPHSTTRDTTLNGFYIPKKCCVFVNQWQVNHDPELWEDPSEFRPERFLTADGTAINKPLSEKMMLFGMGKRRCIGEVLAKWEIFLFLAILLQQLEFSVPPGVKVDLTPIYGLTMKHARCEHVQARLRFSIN
# Method in brief: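 Luminescent readout of luciferin formed from Luciferin-ME by human CYP1A2; data normalized against complete inhibition by 57 uM furafylline. Enzyme 20nM, substrate 100uM at Km, 100mM KPO4 buffer, 60 min reaction at room temperature.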
# [4] = NFAT Signaling Pathway (AID 444; active = well fitted curve in either direction with a large enough effect, not every such curve was filed as active;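 note: carbachol stimulus at about its EC50 of 1 µM final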); settings: Jurkat NFAT-bla M1, carbachol, beta-lactamase ratio, 5 h; at 7.69 µM (top of the series) unless noted
# Method in brief: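 Jurkat cells with NFAT-driven β-lactamase reporter and co-expressed M1 receptor, stimulated with carbachol (final 1 uM, ~EC50), compound titration, 5 h at 37 °C. CCF4 loaded 1 h at RT; 460/530 nm ratio gave %activity and AC50.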
# [5] = target: Glucocorticoid receptor (Homo sapiens) (UniProt P04150); assay: GR-EFC Redistribution (AID 451; calls by dose curve; note: potency is the fitted concentration of half-maximal effect); settings: CHO-K1 GR-EFC translocation, beta-gal luminescence, 2 h
# Glucocorticoid receptor (Homo sapiens), sequence (P04150 whole entry, looked up, the tested form may be a part): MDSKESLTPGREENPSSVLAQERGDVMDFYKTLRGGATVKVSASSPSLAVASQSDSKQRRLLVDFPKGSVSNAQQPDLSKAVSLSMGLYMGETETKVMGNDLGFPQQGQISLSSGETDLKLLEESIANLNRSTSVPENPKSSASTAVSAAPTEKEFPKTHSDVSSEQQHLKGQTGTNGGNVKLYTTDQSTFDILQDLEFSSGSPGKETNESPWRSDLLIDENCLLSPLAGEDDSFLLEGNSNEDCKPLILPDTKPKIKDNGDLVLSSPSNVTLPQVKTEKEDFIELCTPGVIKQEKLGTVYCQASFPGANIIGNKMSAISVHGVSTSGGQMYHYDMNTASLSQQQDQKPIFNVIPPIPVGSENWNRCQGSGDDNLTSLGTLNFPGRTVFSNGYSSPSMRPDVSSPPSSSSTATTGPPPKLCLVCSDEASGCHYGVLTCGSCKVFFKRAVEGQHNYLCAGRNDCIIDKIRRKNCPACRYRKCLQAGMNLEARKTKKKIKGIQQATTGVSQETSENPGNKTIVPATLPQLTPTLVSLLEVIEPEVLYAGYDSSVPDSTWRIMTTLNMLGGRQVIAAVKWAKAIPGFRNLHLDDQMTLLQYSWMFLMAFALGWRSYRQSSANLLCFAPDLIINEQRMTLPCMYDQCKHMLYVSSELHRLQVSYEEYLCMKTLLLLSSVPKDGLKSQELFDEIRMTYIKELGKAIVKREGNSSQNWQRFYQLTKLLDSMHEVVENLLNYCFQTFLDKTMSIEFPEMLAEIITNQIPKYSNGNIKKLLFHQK
# Method in brief: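 CHO-K1 cells expressing nuclear EA and GR-ED fragments of b-gal; compounds titrated up to 46 uM final, 2 h at 37 C. GR nuclear translocation read as complemented b-gal luminescence after 1 h RT detection.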
# [6] = target: Mitogen-activated protein kinase 10 (Mus musculus) (UniProt Q61831); assay: JNK3 AlphaScreen Assay (AID 530; active = well fitted curve in either direction with a large enough effect, not every such curve was filed as active;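 note: kinase came from lysate of stimulated human HepG2 cells; signal reports phosphorylation of biotinylated GST-cJun 1-79 at Ser73 with 10 µM ATP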)
# Method in brief: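 Pre-activated (IL-1β/TNFα) JNK3 in HepG2 lysates phosphorylates biotin-GST-cJun(1-79), 10 uM ATP; anti-phospho-cJun(Ser73) AlphaScreen read at room temperature, pH 7.6 Tris buffer. Compounds pre-incubated 15 min as titrations.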
# [7] = target: 3',5'-cyclic-AMP phosphodiesterase 4B (Homo sapiens) (UniProt Q07343); assay: qHTS Assay for Inhibitors of PDE-IV (AID 607; active = well fitted activation curve with a large enough effect in the main read-out, with a control signal flat, not every such curve was filed as active)
# 3',5'-cyclic-AMP phosphodiesterase 4B (Homo sapiens), sequence (Q07343 whole entry, looked up): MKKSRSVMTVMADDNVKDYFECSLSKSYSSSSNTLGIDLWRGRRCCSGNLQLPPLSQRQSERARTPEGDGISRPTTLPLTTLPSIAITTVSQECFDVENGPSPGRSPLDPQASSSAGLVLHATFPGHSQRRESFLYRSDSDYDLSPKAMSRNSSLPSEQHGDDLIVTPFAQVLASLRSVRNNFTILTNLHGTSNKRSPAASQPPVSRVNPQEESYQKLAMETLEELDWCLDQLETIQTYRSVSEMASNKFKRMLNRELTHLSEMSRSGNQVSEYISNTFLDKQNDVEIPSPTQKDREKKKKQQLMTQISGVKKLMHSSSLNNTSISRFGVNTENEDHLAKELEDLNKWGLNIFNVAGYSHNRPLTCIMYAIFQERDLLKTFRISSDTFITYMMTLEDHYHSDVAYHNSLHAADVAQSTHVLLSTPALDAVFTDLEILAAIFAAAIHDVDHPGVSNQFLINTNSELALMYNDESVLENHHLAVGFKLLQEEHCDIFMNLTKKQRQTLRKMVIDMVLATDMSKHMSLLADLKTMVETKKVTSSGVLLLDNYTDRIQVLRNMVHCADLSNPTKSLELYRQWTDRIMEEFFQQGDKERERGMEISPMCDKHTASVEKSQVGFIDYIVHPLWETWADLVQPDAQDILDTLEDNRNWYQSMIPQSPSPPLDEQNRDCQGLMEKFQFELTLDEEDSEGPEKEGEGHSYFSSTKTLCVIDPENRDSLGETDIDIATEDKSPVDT
# Method in brief: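 ACTOne HEK293 cells carry a modified cAMP-gated CNG channel and express endogenous PDE4; plated 1000 cells/well, compounds up to 22.9 uM final. Membrane-potential dye fluorescence (ex 535/em 590) was read; parental cells received 10 uM forskolin + 100 uM RO 20-1724.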
# [8] = target: Cytochrome P450 3A4 (Homo sapiens) (UniProt P08684); assay: qHTS Assay for Activators of Cytochrome P450 3A4 (AID 885); note: nearly all actives have a fitted effect of over 65% in size
# Cytochrome P450 3A4 (Homo sapiens), sequence (P08684 whole entry, looked up): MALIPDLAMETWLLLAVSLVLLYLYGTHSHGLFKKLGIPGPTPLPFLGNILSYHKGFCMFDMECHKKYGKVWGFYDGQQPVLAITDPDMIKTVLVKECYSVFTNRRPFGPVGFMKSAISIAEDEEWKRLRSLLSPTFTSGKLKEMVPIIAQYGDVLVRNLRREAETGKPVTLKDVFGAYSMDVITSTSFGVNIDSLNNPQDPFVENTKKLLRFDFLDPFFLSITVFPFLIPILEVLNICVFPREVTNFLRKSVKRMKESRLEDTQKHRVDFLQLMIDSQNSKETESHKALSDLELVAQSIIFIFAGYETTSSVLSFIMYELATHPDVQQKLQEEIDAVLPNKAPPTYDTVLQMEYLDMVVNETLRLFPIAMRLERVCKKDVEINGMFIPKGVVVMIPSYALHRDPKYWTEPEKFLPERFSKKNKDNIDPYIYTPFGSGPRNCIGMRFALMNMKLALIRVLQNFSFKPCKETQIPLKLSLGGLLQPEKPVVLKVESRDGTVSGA
# Method in brief: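 20nM CYP3A4 + 25uM Luciferin-PPXE (=KM), 200mM KPO4; cpd 10 min RT; NADPH regen, 60 min RT; stop w/ detection buffer, 20 min; luminescence. Normalized to 57 uM ketoconazole.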
# [9] = target: Cytochrome P450 2C19 (Homo sapiens) (UniProt P33261); assay: qHTS Assay for Inhibitors and Substrates of Cytochrome P450 2C19 (AID 899); note: potency is the fitted concentration of half-maximal effect; nearly all actives have a fitted effect of over 60% in size
# Cytochrome P450 2C19 (Homo sapiens), sequence (P33261 whole entry, looked up): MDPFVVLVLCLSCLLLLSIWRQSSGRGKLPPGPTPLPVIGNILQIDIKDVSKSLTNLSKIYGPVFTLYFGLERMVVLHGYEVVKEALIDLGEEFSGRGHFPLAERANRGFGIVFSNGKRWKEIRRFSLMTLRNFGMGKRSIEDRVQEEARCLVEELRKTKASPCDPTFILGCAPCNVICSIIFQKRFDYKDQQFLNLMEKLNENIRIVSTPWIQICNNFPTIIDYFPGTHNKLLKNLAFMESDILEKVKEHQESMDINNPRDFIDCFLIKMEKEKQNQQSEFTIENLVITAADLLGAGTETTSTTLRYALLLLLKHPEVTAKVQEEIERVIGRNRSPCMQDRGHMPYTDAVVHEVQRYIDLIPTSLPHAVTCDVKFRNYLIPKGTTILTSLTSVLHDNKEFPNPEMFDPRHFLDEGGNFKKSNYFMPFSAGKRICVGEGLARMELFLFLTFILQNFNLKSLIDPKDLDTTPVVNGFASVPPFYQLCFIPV
# Method in brief: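 Luminescent read-out of luciferin formed from Luciferin-H EGE (10uM, equal to KM). Enzyme 5nM in 50mM KPO4; compound added, 10 min at 37C, then NADPH regenerating system for 60 min at 37C. Full inhibition defined by 57uM ketoconazole.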
# [10] = target: Dual specificity protein kinase CLK4 (Homo sapiens) (UniProt Q9HAZ1); assay: qHTS Assay for Inhibitors of CDC-like Kinase 4 (Kinase-Glo Assay) (AID 1770); note: potency is the fitted concentration of half-maximal effect; nearly all actives have a fitted effect of over 65% in size
# Dual specificity protein kinase CLK4 (Homo sapiens), sequence (Q9HAZ1 whole entry, looked up): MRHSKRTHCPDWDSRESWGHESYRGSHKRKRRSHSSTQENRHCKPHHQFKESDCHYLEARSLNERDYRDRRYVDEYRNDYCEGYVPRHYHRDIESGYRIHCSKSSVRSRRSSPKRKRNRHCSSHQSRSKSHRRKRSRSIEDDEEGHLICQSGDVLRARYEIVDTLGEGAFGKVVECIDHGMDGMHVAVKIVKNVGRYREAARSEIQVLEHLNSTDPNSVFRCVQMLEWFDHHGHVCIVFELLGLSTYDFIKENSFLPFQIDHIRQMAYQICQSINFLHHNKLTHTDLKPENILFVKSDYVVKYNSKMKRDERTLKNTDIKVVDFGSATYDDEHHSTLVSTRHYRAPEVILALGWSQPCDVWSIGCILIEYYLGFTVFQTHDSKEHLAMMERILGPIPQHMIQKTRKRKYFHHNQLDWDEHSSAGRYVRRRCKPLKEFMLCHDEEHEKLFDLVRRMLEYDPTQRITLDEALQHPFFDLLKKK
# Method in brief: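 Clk4 25 nM, RS peptide 100 uM, ATP 1 uM, pH 7.5 Tris, 10 mM MgCl2, 2.5 mM DTT; 4.5 h RT; ATP depletion read by Kinase-Glo luminescence.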
# [11] = target: Dual specificity protein kinase CLK4 (Homo sapiens) (UniProt Q9HAZ1); assay: qHTS Assay for Inhibitors of CDC-like Kinase 4 (ADP-Glo Assay) (AID 1771); note: potency is the fitted concentration of half-maximal effect; nearly all actives have a fitted effect of over 70% in size
# Method in brief: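 Luminescence from ADP-Glo reports ADP produced by 25 nM Clk4 acting on 100 uM RS repeat peptide with 1 uM ATP over 1 hr at room temperature; residual ATP is depleted before ADP is converted to ATP for detection.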
# [12] = target: Dual specificity protein kinase CLK4 (Homo sapiens) (UniProt Q9HAZ1); assay: qHTS Assay for Inhibitors of CDC-like Kinase 4 (ADP-FP Assay) (AID 1795); note: potency is the fitted concentration of half-maximal effect; nearly all actives have a fitted effect of over 60% in size
# Method in brief: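 Kinase activity was followed as ADP output, converted from fluorescence polarization with a calibration curve. Reactions ran one hour at low ATP (1 uM) with RS peptide substrate.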
# [13] = target: Ubiquitin carboxyl-terminal hydrolase 1 (Homo sapiens) (UniProt O94782); assay: Inhibitors of USP1/UAF1: Pilot qHTS (AID 504865);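 note: rhodamine fluorescence freed from ubiquitin-rhodamine substrate followed over time; top concentration of the series differs between compounds; nearly all actives have a fitted effect of over 35% in size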
# Ubiquitin carboxyl-terminal hydrolase 1 (Homo sapiens), sequence (O94782 whole entry, looked up): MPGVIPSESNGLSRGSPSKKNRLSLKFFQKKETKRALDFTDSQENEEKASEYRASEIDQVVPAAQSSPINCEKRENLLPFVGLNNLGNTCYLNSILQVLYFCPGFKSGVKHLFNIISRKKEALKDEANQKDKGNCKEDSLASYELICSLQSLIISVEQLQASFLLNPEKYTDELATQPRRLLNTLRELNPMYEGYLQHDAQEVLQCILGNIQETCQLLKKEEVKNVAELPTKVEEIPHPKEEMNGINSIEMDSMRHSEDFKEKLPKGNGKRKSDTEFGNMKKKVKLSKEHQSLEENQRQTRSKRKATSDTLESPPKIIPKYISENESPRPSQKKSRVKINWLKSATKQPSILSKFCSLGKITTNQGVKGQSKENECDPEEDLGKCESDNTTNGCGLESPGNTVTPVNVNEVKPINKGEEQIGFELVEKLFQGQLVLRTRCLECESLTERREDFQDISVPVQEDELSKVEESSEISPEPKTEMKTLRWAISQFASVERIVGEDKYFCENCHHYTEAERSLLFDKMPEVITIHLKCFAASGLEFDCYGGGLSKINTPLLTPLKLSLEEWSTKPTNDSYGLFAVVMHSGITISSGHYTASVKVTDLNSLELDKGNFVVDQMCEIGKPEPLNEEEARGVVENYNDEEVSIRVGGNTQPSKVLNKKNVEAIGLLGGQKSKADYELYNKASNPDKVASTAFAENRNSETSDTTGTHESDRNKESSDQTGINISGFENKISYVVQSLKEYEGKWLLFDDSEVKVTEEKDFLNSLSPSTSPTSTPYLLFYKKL
# Method in brief: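 Enzyme-free wells gave the negative control, while test wells held 1nM USP1/UAF1 preincubated with compound for 15 min at room temperature. Ub-Rho at 150nM final started the reaction, and fluorescence at 480/540 nm was recorded kinetically.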
# [14] = Primary qHTS for small molecule stabilizers of the endoplasmic reticulum resident proteome: Secreted ER Calcium Modulated Protein (SERCaMP) assay (AID 1508630)
# Method in brief: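 GLuc-SERCaMP-expressing SH-SY5Y cells, pretreated 16 h with compound, are challenged with thapsigargin to empty ER calcium stores; after 4 h, coelenterazine is added directly to the medium and luminescence is imaged.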
compound,measurement,setting,value
O=C1CCCC2=C1C(c1[nH]ncc1Cl)N=C(Nc1nc3c(Cl)cccc3o1)N2 (configuration not stated),Potency,[1],inactive
Cc1ccc(Cn2ncc3c4sc(C)cc4n(C)c3c2=O)cc1,Potency,[1],inactive
CCOc1ccc(C(=O)Oc2ccc(-c3nc4ccccc4[nH]3)cc2)cc1,Potency,[1],inactive
COc1ccc(S(=O)(=O)N2CCN(S(=O)(=O)c3c(F)cccc3F)CC2)cc1,Potency,[1],inactive
CN(Cc1ccco1)c1ncnc2ccc(-c3cccc(Cl)c3)cc12,Potency,[1],inactive
c1nc(N2CCCCC2)c2cc(-c3ccc4c(c3)OCO4)ccc2n1,Potency,[1],inactive
COc1ccc(C2c3ccc(OCc4ccccc4)cc3Oc3ncn(CCN4CCOCC4)c(=N)c32)cc1OC (configuration not stated),Potency,[1],inactive
O=C1Cc2cc(C(=O)c3ccco3)ccc2N1,Potency,[1],inactive
COc1ccnc(NC(=S)N2CCN(c3ncc(C(F)(F)F)cc3Cl)CC2)c1,Potency,[1],inactive
Cc1cc2c(s1)c1cnn(Cc3c(Cl)ccc(C)c3F)c(=O)c1n2C,Potency,[1],inactive
Cc1csc(CNc2ncnc3ccc(-c4ccc5c(c4)OCO5)cc23)n1,Potency,[1],inactive
Nc1nc(NCc2ccc(-c3cccnc3)cc2)c2ccccc2n1,Potency,[1],inactive
CNc1nnc(-c2cccc3ccccc23)s1,Potency,[1],inactive
COc1cccc(-c2nnc3n2N=C(c2ccccc2OC)CS3)c1,Potency,[1],inactive
Cc1ccc(-c2ccc(=O)n(CC(=O)NCCC3CC3)n2)cc1,Potency,[1],inactive
Cc1nc(-c2ccccc2)oc1-c1ccc2ncnc(NCCc3cnc[nH]3)c2c1,Potency,[1],inactive
O=C1CCCC2=C1C(c1[nH]ncc1Cl)NC(=NCc1nccs1)N2 (configuration not stated),Potency,[1],inactive
O=C(CN1C(=O)N/C(=C\c2cccn2-c2cccc(C(=O)O)c2)C1=O)Nc1cccc(F)c1,Potency,[1],inactive
Cc1cc(C)nc(NC(=S)N2CCN(c3cncc4ccccc34)CC2)c1,Potency,[1],inactive
N#CN1CCC(NC(=O)c2cccc(C(F)(F)F)c2)CC1,Potency,[1],inactive
N#Cc1c(-c2ccc(OCCOCCOCCN)cc2)no[n+]1[O-],Potency,[1],inactive
O=S1(=O)N=C(Oc2ccc(Br)cc2)c2ccccc21,Potency,[1],inactive
Cc1cc(C)nc(NC(=S)N2CCN(c3nc(C)cnc3C)CC2)c1,Potency,[1],inactive
COc1ccc(C2Nc3ccccc3C(=O)N2CCc2ccccc2)cc1COc1ccc(NC(C)=O)cc1 (configuration not stated),Potency,[1],inactive
Nc1cccc(S(=O)(=O)N2CCN(S(=O)(=O)c3c(F)cccc3F)CC2)c1,Potency,[1],inactive
CC(C)c1ccccc1-c1ncc(N(C)C)c(NCc2ccc(-c3cccnc3)cc2)n1,Potency,[1],inactive
COc1ccccc1C1=Nn2c(COc3ccccc3)nnc2SC1,Potency,[1],inactive
COc1ccc2ncnc(NCc3cccs3)c2c1-c1ccc2c(c1)OCO2,Potency,[1],inactive
COc1ccc(C2Nc3ccccc3C(=O)N2Cc2ccco2)cc1COc1c(C)cc(NC(C)=O)cc1C (configuration not stated),Potency,[1],inactive
COc1ccc(C2Nc3ccccc3C(=O)N2Cc2ccccc2)cc1COc1ccc(NC(=O)c2ccccc2)cc1 (configuration not stated),Potency,[1],inactive
COc1cc(N2C(=O)c3ccccc3C2=O)c2ncccc2c1,Potency,[1],inactive
COc1cccc(NC(=S)N2CCN(c3cccc(C(F)(F)F)n3)CC2)n1,Potency,[1],inactive
N#Cc1c(-c2cccc(Br)c2)no[n+]1[O-],Potency,[1],inactive
Cc1cc(NS(=O)(=O)c2cc3c(cc2N[C@@H](C)CO)NC(=O)CC3)ccc1F,Potency,[1],inactive
CC(=O)N[C@H](C(=O)N[C@@H](C)C(=O)N[C@H](C#N)CC(=O)O)C(C)C,Potency,[1],inactive
Cc1ccc(OCCn2c3c(c4ccccc42)CCN(C(=O)C2CCCCC2)C3)cc1,Potency,[1],inactive
Cc1cc2c(s1)c1cnn(Cc3cc(F)c(F)c(F)c3)c(=O)c1n2C,Potency,[1],inactive
O=C(c1ccc2c(c1)ncn2-c1cccc(Cl)c1)N1CCCCC1,Potency,[1],inactive
COc1ccc(OCc2cc(C3Nc4ccccc4C(=O)N3Cc3ccccc3)ccc2OC)cc1 (configuration not stated),Potency,[1],inactive
COc1ccc(-c2ccc(CNc3ccc(N4CCN(C(=O)OC(C)(C)C)CC4)cc3)o2)cc1,Potency,[1],inactive
Cc1ccc(C2N=C(Nc3nc4ccccc4o3)NC3=C2C(=O)CCC3)s1 (configuration not stated),Potency,[1],inactive
Cc1cccc(S(=O)(=O)N2CCN(S(=O)(=O)c3ccc4c(c3)OCCO4)CC2)c1,Potency,[1],inactive
Cc1ccc(S(=O)(=O)N(C)c2cccc3cccnc23)cc1,Potency,[1],inactive
O=C1c2ccccc2C(=O)N1Cc1ccccc1,Potency,[1],inactive
Cc1ccc(OC2=NS(=O)(=O)c3ccccc32)cc1,Potency,[1],inactive
Cc1nnc(-c2cnn(C)c2N)n1CCCc1ccccc1,Potency,[1],inactive
O=c1c2ccc(F)cc2nc2sc(Nc3ccc4c(c3)CCC4)nn12,Potency,[1],inactive
CC(C)(C)n1nc(Cc2cccc([N+](=O)[O-])c2)c2c(N)ncnc21,Potency,[1],inactive
O=C(Cn1nc(-c2ccncc2)ccc1=O)NCCc1ccccc1,Potency,[1],inactive
Cc1nc2ccc(Nc3nc(Nc4c(C)cc(C=CC#N)cc4C)nc4nc[nH]c34)cc2s1,Potency,[1],inactive
Cc1cnc(-c2ccccc2C2COC2)nc1NCc1ccc(-n2ccnn2)cc1,Potency,[1],inactive
COc1cccc(-c2ccc3ncnc(NCc4cccnc4)c3c2)c1,Potency,[2],> 11400 nM
same,Potency,[3],251 nM (active)
same,"activity change, negative = inhibition",[4],9.62%
same,Potency,[5],> 46000 nM
same,outcome,[6],inactive
same,Potency,[7],inactive
same,Potency,[8],inactive
same,Potency,[9],12.6 nM (active)
same,Potency,[10],2820 nM (active)
same,Potency,[11],2820 nM (active)
same,Potency,[12],1580 nM (active)
same,Potency,[13],inactive
same,Potency,[1],inactive
same,Potency,[14],inactive
Cc1ccc(CNc2ncnc3ccc(-c4ccoc4C)cc23)o1,Potency,[1],inactive
Cc1c(Br)cc(F)c([S+](=O)([O-])N2CCN([S+](=O)([O-])c3ccc4c(c3)OCCO4)CC2)c1F,Potency,[1],inactive
